About 1,700 (0.57%) of roughly 300,000 compounds were called active. Not shown: some 2% with an inconclusive outcome.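 How the source made its calls: active means growth inhibition above about 58% in most replicates (limit read from the data, passing the limit was not always enough); inconclusive means exactly half the replicates above a set limit; inactive means most replicates below a set limit.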 The full list was thinned out, with actives kept by preference.

This assay can be described thus: Candida growth reduction under fluconazole – CaCi-2 strain, Alamar Blue fluorescence, primary screen (AID 1979).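 Further: all wells also contain fluconazole at 8 µg/ml as a sub-toxic cotreatment; 0% = median of DMSO wells and 100% = median of geldanamycin control wells.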 The note with it: C. albicans CaCi-2 (fluconazole-resistant clinical isolate) + fluconazole, 48 h, hits give high values, concentration not given here. In general terms: Resazurin is reduced to fluorescent resorufin, in cell work by metabolically active cells.
For the molecule `Cc1nc2sc3c(c2c(=O)n1NC(=O)CCl)CCCC3`, the growth inhibition was 9.31% (inactive).

Consider `Cc1csc(SCC(=O)Nc2sccc2C#N)n1`, for which the growth inhibition is 4.45% (inactive).

As to `CCn1c(/C=C/c2ccc([N+](=O)[O-])o2)nc2ccccc2c1=O`, the growth inhibition is 99.4% (active).

On to `COc1cc(NS(=O)(=O)c2ccc3ccccc3c2)c2ncccc2c1`, for which the growth inhibition was 89.3% (active).

Consider `Cc1ccnc(NC(=O)CNC(=O)c2ccccc2)c1`, for which the growth inhibition was -1.64% (inactive).

As to `Oc1ccc(/C=N/Nc2ccc(C(F)(F)F)cn2)cc1O`, the growth inhibition was -7.01% (inactive).

For the molecule `O=C1CCCCC1Sc1ccc(Cl)cc1[N+](=O)[O-]` (centres undefined), the growth inhibition was -3.28% (inactive).

As to `OCCCNc1nc(-c2ccccc2)c2cc(Cl)ccc2n1`, the growth inhibition is 14.2% (inactive).

As to `CCNS(=O)(=O)c1ccc(NC(=O)Nc2cccc(C(F)(F)F)c2)cc1`, the growth inhibition was -8.1% (inactive).

`O=C(Nc1nc(-c2ccco2)c(-c2ccco2)s1)c1ccco1`: the growth inhibition is -0.652% (inactive).

Regarding `O=C(NCC(=O)N(CC1CCCO1)C(C(=O)NC1CCCCC1)c1ccccc1)c1ccco1` (centres undefined), the growth inhibition is 103% (active).

As for `Cc1nnc(N/N=C/C2CC=CCC2)[nH]c1=O` (centres undefined), the growth inhibition was -10.8% (inactive).

As to `O=C(O)CN1CCN(C(c2ccccc2)c2ccccc2)CC1`, the growth inhibition was -6.25% (inactive).

As for `COC(=O)Cc1[nH]n(-c2nc3ccccc3s2)c(=O)c1C(C)=Nc1ccc(OC)cc1`, the growth inhibition is 5.2% (inactive).

In the case of `O=[N+]([O-])c1ccc(N/N=C/c2ccccc2)cc1`, the growth inhibition was -28.5% (inactive).

For `COc1ccc(C(=O)NC(=S)NNC(=O)CCc2ccccc2)cc1`, the growth inhibition was 114% (active).

Regarding `CCCN1CCn2c3c(c4cc(Br)ccc42)CCCC31` (centres undefined), the growth inhibition was -13.4% (inactive).

On to `CCOc1cc(/C=N/NC(=O)c2cccc(S(=O)(=O)N3CCOCC3)c2)ccc1OCC(=O)N(C)C`, for which the growth inhibition is 3.22% (inactive).

Regarding `COc1cccc(/C=N/Nc2cc(C)nc(-c3ccccc3O)n2)c1O`, the growth inhibition is 112% (active).

Turning to `COc1ccc(NC(=O)CSc2nc(C)cs2)cc1`, the growth inhibition is 106% (active).

Turning to `O=C(c1cn2ccccc2n1)N1CCc2c([nH]c3ccccc23)C1c1ccccn1` (centres undefined), the growth inhibition was -2.25% (inactive).

Take `COc1ccc2oc(C(=O)OCC(=O)N(CC(C)C)c3c(N)n(Cc4ccccc4)c(=O)[nH]c3=O)c(C)c2c1`: the growth inhibition was 5.5% (inactive).

On to `COc1ccccc1OCc1ccc(C(=O)NC(C)c2ccccc2)o1` (centres undefined), for which the growth inhibition is -11.7% (inactive).

In the case of `Cc1nnc(N/N=C/c2cccs2)[nH]c1=O`, the growth inhibition was -0.996% (inactive).

In the case of `Cc1ccc(C(=O)NNC(=O)C(C)Oc2ccc3ccccc3c2)o1` (centres undefined), the growth inhibition was -0.807% (inactive).

For `Cc1nnsc1C(=O)N/N=C/c1ccccc1Cl`, the growth inhibition was -6.46% (inactive).

As to `COc1ccccc1N1CCN(C(=O)c2cc(=O)c3cc(C)cc(C)c3o2)CC1`, the growth inhibition is 4.61% (inactive).

Consider `CN(CC(=O)Nc1cccc(F)c1)C(=O)C1CC(=O)N(CCc2ccccc2)C1` (centres undefined), for which the growth inhibition is -9.09% (inactive).

`COCCOC(=O)C1=C(C)NC(=O)NC1c1cc2c(cc1Br)OCO2` (centres undefined): the growth inhibition was -1.28% (inactive).

Take `CCOc1cc(N2CCOCC2)c(OCC)cc1NC(=O)c1cc(C)nc2ccccc12`: the growth inhibition is -4.82% (inactive).

With `CC(=O)Nc1ccc(NC(=O)CSc2nnnn2C2CCCCC2)cc1`, the growth inhibition is -2.4% (inactive).

Consider `Cc1cc(C(=O)OC(C)C(=O)NC2CCCCC2C)c(C)o1` (centres undefined), for which the growth inhibition is -4.31% (inactive).

Consider `Oc1c(C(c2ccccn2)N2CCOCC2)ccc2cccnc12` (centres undefined), for which the growth inhibition is 85.8% (active).

As for `Cc1ccc(-c2cc(C(=O)NC3CCN(Cc4ccccc4)CC3)c3ccccc3n2)cc1`, the growth inhibition is 2.43% (inactive).

For `O=C(Nc1ccccc1Cl)/C(Cl)=C(\Cl)S(=O)c1ccccc1` (centres undefined), the growth inhibition is 81.7% (active).

Turning to `CC1(C)CC(N2CCN(C(c3ccccc3)c3ccccc3)CC2)=CC(=[N+]2CCCCC2)C1`, the growth inhibition was 95.7% (active).

Turning to `Cc1ccc(CCN2CC(C(=O)NCCc3ccccc3)CC2=O)cc1` (centres undefined), the growth inhibition was -6.78% (inactive).

For `O=S(=O)(c1ccccc1)N1CCc2ccccc21`, the growth inhibition was -2.11% (inactive).

As to `CN(C(=O)CC(NC(=O)c1ccccc1)(c1ccccc1)c1ccccc1)c1ccccc1`, the growth inhibition is 91.8% (active).

In the case of `Brc1cnc2ccccc2c1N1CCCCC1`, the growth inhibition is 0.784% (inactive).

On to `O=C(CCCO)N/N=C/c1cc(Br)ccc1O`, for which the growth inhibition is -31.2% (inactive).

As to `CCOC(=O)c1c(C)[nH]c(C(=O)OCC(=O)N2CCCC2=O)c1C`, the growth inhibition is -3.16% (inactive).

Regarding `OC(CNCC1CCCO1)Cn1c2ccc(Br)cc2c2cc(Br)ccc21` (centres undefined), the growth inhibition is 101% (active).

In the case of `O=C(N/N=C/c1ccccn1)c1cccnc1`, the growth inhibition was 6.91% (inactive).

For `CC(C)c1cc(CN2CCOCC2)cc(C(C)C)c1O`, the growth inhibition was 5.31% (inactive).

Take `COc1ccc2cc(S(=O)(=O)Nc3ccccn3)ccc2c1`: the growth inhibition was -0.283% (inactive).

Turning to `CN(C)c1nc(NN)nc(Nc2ccc(F)cc2)n1`, the growth inhibition was 3.13% (inactive).

In the case of `O=C(Nc1nnc(C2COc3ccccc3O2)o1)c1ccc(F)cc1` (centres undefined), the growth inhibition is 85.8% (active).

As for `COc1ccc(N/N=C2/CCCCC2=O)cc1`, the growth inhibition is -21.7% (inactive).

As to `Cc1nc2c(c(C)nn2-c2ccccc2)c(C)c1C`, the growth inhibition is 1.68% (inactive).

For `C/[N+]([O-])=C\c1ccc([N+](=O)[O-])o1`, the growth inhibition is 110% (active).

As for `Cc1cccc(N(C(=O)Cn2nnc(-c3ccc(C)o3)n2)C(C(=O)NC2CCCC2)c2ccncc2)c1` (centres undefined), the growth inhibition was 9.19% (inactive).

`O=C(Nc1ccccc1F)c1ccc2c(c1)OCO2`: the growth inhibition was -5.7% (inactive).

For the molecule `O=C(CSC1=NS(=O)(=O)c2cc(F)ccc2N1)Nc1ccccc1F`, the growth inhibition was 5.53% (inactive).

For the molecule `CCN(CC(=O)Nc1cc(Cl)ccc1C)C(=O)Cn1c(=O)cnc2ccccc21`, the growth inhibition was -1.02% (inactive).

In the case of `Cc1ccc(/C=N/NC(=O)C2=NNC(c3ccccc3)(c3ccccc3)C2)c(O)c1`, the growth inhibition was 102% (active).

With `Oc1ccc(CN2CCN(c3ncccn3)CC2)cc1`, the growth inhibition is -5.62% (inactive).

In the case of `O=C(COc1ccc2c3c(c(=O)oc2c1)CCC3)NC1CCCCC1`, the growth inhibition was 13.6% (inactive).

Consider `CSCCC(NS(=O)(=O)c1ccc(C)cc1)C(=O)NCCc1c[nH]c2ccccc12` (centres undefined), for which the growth inhibition was -6.21% (inactive).

Take `CCC(C)N(C(=O)COC(=O)c1nc(Cl)ccc1Cl)C1CCS(=O)(=O)C1` (centres undefined): the growth inhibition was -0.955% (inactive).

As for `O=C(N/N=C/c1sc(N2CCCCC2)nc1-c1cccs1)c1cccnc1`, the growth inhibition was 94.5% (active).

As to `COc1cccc(NC(=O)CN(C)C(=O)CSC(=S)N2CCCC2)c1`, the growth inhibition was -3.71% (inactive).

In the case of `Cc1ccc(SCc2c(C(=O)N/N=C/c3cccnc3)nnn2-c2nonc2N)cc1`, the growth inhibition was 19.8% (inactive).

`CC1COc2ccccc2N1C(=O)c1ccc(F)cc1` (centres undefined): the growth inhibition was -3.04% (inactive).

Regarding `Cc1c(CCC(=O)O)c(=O)oc2c(C)c(OCc3ccccc3Cl)ccc12`, the growth inhibition is 16.4% (inactive).

`Cc1cccnc1NC(=O)Cn1c(=O)oc2ccccc21`: the growth inhibition was -0.441% (inactive).

Consider `CC(=O)N1CCN(C(=O)c2cc(-c3ccc(Cl)s3)nc3ccccc23)CC1`, for which the growth inhibition was 11.4% (inactive).

Turning to `CCc1nnc(NC(=O)CSc2nc(SC)ns2)s1`, the growth inhibition is 81.2% (active).

`CC1CN(S(=O)(=O)c2ccccc2)C(C)CN1S(=O)(=O)c1ccccc1` (centres undefined): the growth inhibition was 3.32% (inactive).

Take `Cc1cccc(NC(=O)CSC(N)=O)c1C`: the growth inhibition is 91.9% (active).

Turning to `Cc1ccc(-n2c(SCC(=O)N3c4ccccc4Sc4ccccc43)nnc2-c2ccncc2)cc1`, the growth inhibition was -22.2% (inactive).

For `COc1ccc(-c2cc(C(=O)NC(Cc3c[nH]c4ccccc34)C(=O)O)c(C)o2)cc1OC` (centres undefined), the growth inhibition is -7.28% (inactive).

As to `Cc1cc(Nc2ccc(C(=O)N3CCCCC3)cc2)c2cccc(C)c2n1`, the growth inhibition is 2.84% (inactive).

For the molecule `CC(C)Oc1ccc(S(=O)(=O)N2CCOCC2)cc1NC(=O)C1CSC2(C)CCC(=O)N12` (centres undefined), the growth inhibition is -0.702% (inactive).

For `Cc1cccc(NC(=O)CN2C(=O)c3ccccc3C2=O)c1C`, the growth inhibition was -5.98% (inactive).

For `CCN(CC(=O)Nc1cc(Cl)ccc1C)C(=O)CSCc1ccc(C)cc1`, the growth inhibition was -5.77% (inactive).

`COc1ccc(C2=NN(C(C)=O)C(c3ccccc3)C2)cc1` (centres undefined): the growth inhibition is -6.81% (inactive).

For `Nc1nonc1-n1nnc(C(=O)N/N=C/c2ccccc2O)c1CN1CCCC1`, the growth inhibition was -25.8% (inactive).

As to `CC12CCC(C(=O)N(c3cccc(Cl)c3)C1=O)C2(C)C` (centres undefined), the growth inhibition was -3.94% (inactive).

`Cc1ccn2c(=O)c(NC(=O)c3cccc4ccccc34)c(C)nc2c1`: the growth inhibition is 1.1% (inactive).

Regarding `Oc1ccc2ccccc2c1N=Nc1nccs1`, the growth inhibition was 0.433% (inactive).

`Cc1ccn2c(=O)nc(SCC(=O)NCc3ccc4c(c3)OCO4)nc2c1`: the growth inhibition was 1.59% (inactive).

Regarding `COc1ccc(-n2cnnc2SCC(=O)Nc2cccc(S(N)(=O)=O)c2)cc1`, the growth inhibition is -1.9% (inactive).

Take `CCOc1ccc(NC(=O)NNC(=O)c2ccc(Cl)cc2Cl)cc1`: the growth inhibition was 0.808% (inactive).

`Cc1cccc(NC(=O)c2ccc([N+](=O)[O-])o2)c1`: the growth inhibition is 83.3% (active).

For `Cc1ccc(C)c(NC(=S)NNC(=O)c2csc(C)c2)c1`, the growth inhibition is 82.7% (active).

Turning to `COc1cc(C(=O)OCC(=O)N(CC(C)C)C2CCS(=O)(=O)C2)ccc1OCC(C)C` (centres undefined), the growth inhibition is 5.68% (inactive).

For `NNC(=O)C1CCCn2c1nc1sc3c(c1c2=O)CCCC3` (centres undefined), the growth inhibition was 2.28% (inactive).

For the molecule `O=C(CN(C(=O)c1csnn1)c1cccc(Cl)c1)NC1CCCC1`, the growth inhibition was 9.33% (inactive).

In the case of `Cc1nc2ccccc2nc1N/N=C/c1ccc(O)cc1O`, the growth inhibition is 10.5% (inactive).

As to `Cc1ccc(Nc2c3c(nc4ccccc24)CCC3)cc1`, the growth inhibition was 70.5% (inactive).

For the molecule `Cc1ccc(SCC(=O)Nc2nncs2)cc1`, the growth inhibition was -2.98% (inactive).

On to `CN(C)c1ccc(/C=N\S(=O)(=O)c2ccccc2)cc1`, for which the growth inhibition was -0.179% (inactive).

As for `CC1=NNC(=O)C1Cc1c(Cl)cccc1Cl` (centres undefined), the growth inhibition is -0.631% (inactive).

These data come from PubChem BioAssay AID1979 (Broad Institute, 2009).
